Test results taken from PubChem BioAssay.
Values without a mark were called inactive. Activity calls are given as the source filed them.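 The calls were made as follows, unless noted: active = mean inhibition over 43.08%, the solvent-only control mean plus 3 SD; inactive = the rest.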

Assays:
[1] = target: Nuclear receptor coactivator 3 (Homo sapiens) (UniProt Q9Y6Q9); experiment: SRC3 coactivator transcriptional activity inhibitors, confirmation, cell-based, luminescence, quadruplicate (AID 588792); settings: HEK293 GAL4-SRC3 luciferase reporter, at 3.6 µM, active compounds read high;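 also: 0% = DMSO treated cells and 100% = gossypol at 36 µM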
[2] = tested on: transactivating tegument protein VP16 (Human herpesvirus 1), Gal4-VP16 luciferase reporter; experiment: VP16 transactivation inhibitors, counter-screen for SRC3 inhibitor project, cell-based, luminescence, high throughput (AID 588794; in the data active = inhibition above about 30%); settings: mammalian cells, VP16-driven luciferase reporter luminescence; at 3.6 µM; active compounds read high

Sequence of Nuclear receptor coactivator 3 (Homo sapiens) (Q9Y6Q9 whole entry, looked up, the tested form may be a part): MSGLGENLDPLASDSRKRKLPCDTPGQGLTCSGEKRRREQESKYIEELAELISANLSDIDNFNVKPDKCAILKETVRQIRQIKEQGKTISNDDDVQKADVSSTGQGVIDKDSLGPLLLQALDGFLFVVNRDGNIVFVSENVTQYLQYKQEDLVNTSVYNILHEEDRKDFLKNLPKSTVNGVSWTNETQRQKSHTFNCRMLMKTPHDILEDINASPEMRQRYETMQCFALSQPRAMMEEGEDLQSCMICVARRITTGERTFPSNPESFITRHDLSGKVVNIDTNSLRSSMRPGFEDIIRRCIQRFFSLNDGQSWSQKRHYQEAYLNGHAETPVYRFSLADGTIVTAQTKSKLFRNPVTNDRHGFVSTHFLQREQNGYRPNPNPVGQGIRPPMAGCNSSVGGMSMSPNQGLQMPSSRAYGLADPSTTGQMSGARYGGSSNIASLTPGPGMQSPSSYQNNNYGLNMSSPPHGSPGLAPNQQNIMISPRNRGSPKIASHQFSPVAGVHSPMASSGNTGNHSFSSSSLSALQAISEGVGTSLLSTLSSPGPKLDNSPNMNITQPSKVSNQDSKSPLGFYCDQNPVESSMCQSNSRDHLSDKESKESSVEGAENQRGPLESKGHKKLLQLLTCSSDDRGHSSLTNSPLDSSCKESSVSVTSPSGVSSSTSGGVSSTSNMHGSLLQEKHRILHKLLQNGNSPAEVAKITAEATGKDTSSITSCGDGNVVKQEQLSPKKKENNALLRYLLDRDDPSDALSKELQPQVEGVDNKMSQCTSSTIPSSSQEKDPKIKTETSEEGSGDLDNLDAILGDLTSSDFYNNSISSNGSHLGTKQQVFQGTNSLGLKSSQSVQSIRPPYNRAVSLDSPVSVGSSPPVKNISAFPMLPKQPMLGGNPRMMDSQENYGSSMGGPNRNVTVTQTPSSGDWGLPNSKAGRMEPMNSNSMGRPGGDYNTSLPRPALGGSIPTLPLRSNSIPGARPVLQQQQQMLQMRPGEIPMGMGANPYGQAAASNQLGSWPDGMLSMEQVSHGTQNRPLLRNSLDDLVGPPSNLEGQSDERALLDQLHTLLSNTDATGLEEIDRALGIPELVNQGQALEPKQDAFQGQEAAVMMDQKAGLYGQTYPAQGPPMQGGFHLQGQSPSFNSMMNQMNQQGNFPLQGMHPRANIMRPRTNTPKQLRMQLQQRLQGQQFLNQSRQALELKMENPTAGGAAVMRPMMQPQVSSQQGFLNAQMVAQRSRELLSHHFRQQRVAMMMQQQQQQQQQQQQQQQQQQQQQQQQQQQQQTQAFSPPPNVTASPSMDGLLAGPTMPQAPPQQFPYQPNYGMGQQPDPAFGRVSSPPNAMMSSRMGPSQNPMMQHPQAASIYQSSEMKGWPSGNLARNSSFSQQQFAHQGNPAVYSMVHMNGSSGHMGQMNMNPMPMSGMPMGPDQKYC

Compound | inhibition [1] [%] | inhibition [2]
CCN(C(=O)COC(=O)c1ccccc1Cc1ccccc1)c1c(N)n(Cc2ccccc2)c(=O)[nH]c1=O | 6.67 | 13.9%
Cc1cccc(Nc2ncnc(N)c2[N+](=O)[O-])n1 | 24.9 | 4.32%
CCCc1[nH]nc2c1C(c1ccc(Br)s1)C(C#N)=C(N)O2 (centres undefined) | 8.21 | 25.7%
COCCNC(=O)c1cc(-c2ccccn2)nc2ccc(S(=O)(=O)N3CCC(C)CC3)cc12 | 30.4 | 0.64%
O=C(NNC1=Nc2ccccc2SC1)c1ccc(Cl)cc1 | 24.6 | 5.18%
CCOC(=O)N1CCC(NC(=O)C2CCCN(Cc3nc(-c4ccc(CC)cc4)oc3C)C2)CC1 (centres undefined) | 18.7 | 33.9% (active)
Cc1ccc(C2(c3ccc(C)cc3)CC2C(=O)Nc2ccc([N+](=O)[O-])cc2O)cc1 (centres undefined) | 11.3 | 19.4%
O=C(C1=C(O)C(=O)N(CCN2CCOCC2)C1c1cccc([N+](=O)[O-])c1)c1cccs1 (centres undefined) | -8.15 | -1.72%
Fc1ccccc1-c1csc(=Nc2cccnc2)n1CCCn1ccnc1 | 37.4 | 25.1%
c1csc(Cc2nn3c(-c4ccncc4)nnc3s2)c1 | 29.8 | 20.8%
Nc1nc(NCc2ccco2)nc(N2CCCCCC2)c1[N+](=O)[O-] | -0.71 | 18%
Cc1cc(C)c2nc3nc(C)cc(C)c3c(N)c2c1 | 24.5 | 57.9% (active)
